HSF1 inhib: HSF1 inhibitors in luciferase reporter cells, primary screen, cell-based, NIH3T3, luminescence; AID 2098, 2009; NIH3T3-HGL HSE-luciferase, MG132-induced, luminescence 8 h; stronger effect = lower value; 300,000 compounds, 0.77% hits; activity change, negative = inhibition, % at 7.5 µM (by protocol);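 active = more than half of replicate wells show activity change below -50%, luminescence cut by over half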;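 note: luciferase reports HSF-1 transcriptional activity via heat shock element; 0% = median of DMSO wells and -100% = zero luminescence signal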
STAT3 inh-1: IL-6 driven STAT3 reporter inhibitors, primary screen, U3A cells, luciferase, luminescence, MLSCN library; IL-6 STAT3-luciferase reporter; host cell line lacks STAT1; inhibition, % at 5.5 µM; 190,000 compounds, 0.89% hits; AID 862, 2007;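 active = inhibition above the mean inhibition across all screened compounds plus 3 SD, cut at about 44% in these data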;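 note: 0% = DMSO only wells and 100% = 100 µM nifuroxazide control wells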
STAT1 inh-1: STAT1 signaling inhibitors, primary screen, cell-based, HTS, luciferase reporter. NIH 3T3 STAT1-luciferase reporter, IFN-gamma, luminescence. inhibition, % at 5.5 µM. 200,000 compounds, 0.35% hits. AID 920, 2007;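 active = inhibition above a set limit, the mean inhibition across all tested compounds plus 3 SD, cut at about 34% in these data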;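 note: 0% = IFN-gamma with DMSO and 100% = IFN-gamma with 300 µM nifuroxazide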
TRAIL sens C8: viability loss with TRAIL in NB7+C8 cells, primary screen, TRAIL sensitizer project, cell-based, ATPlite luminescence; 360,000 compounds, 1% hits; AID 624354, 2012; inhibition (viability loss, TRAIL sensitization), % at 10 µM;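 active = compounds causing at least 50% loss of cell viability in the single-dose screen, relative to plate controls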
PPC-1+TRAIL kill: compounds killing PPC-1 cancer cells with TRAIL present, primary screen, TRAIL potentiator project, ATPLite luminescence, uHTS; PPC-1 cells + TRAIL, ATPLite viability luminescence; cell killing (% activity), % at 4 µM or 5 µM; 220,000 compounds, 0.41% hits; AID 1443, 2008;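 active = cell killing above 50% in the first pass at 4 µM, then a duplicate retest at 5 µM averaging 50% or more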;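 note: plate controls were cells with TRAIL plus DMSO for no effect and medium-only wells lacking cells for full effect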
HSP90 refold inh: HSP90 inhibitors, primary screen, cell lysate, luminescence; 290,000 compounds, 0.91% hits; Rabbit reticulocyte lysate, luciferase refolding luminescence, 3 h; Heat shock protein HSP 90 (rabbit reticulocyte lysate; luciferase refolding); inhibition, % at 5.6 µM;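 active = inhibition above the screen-wide mean plus 3 SD, computed separately per campaign, cut at about 16% in these data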;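 note: 0% = DMSO wells and 100% = 60 µM geldanamycin wells; inhibitors lower the luminescence because luciferase stays unfolded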
STAT3 inh-2: STAT3 reporter inhibitors, retest of hits, confirmation, U3A cells, luciferase, luminescence | shares compounds with STAT3 inh-1 | 1,200 compounds, 45% hits | AID 1265, 2008 | IL-6 STAT3 luciferase reporter; cell line lacks STAT1 | inhibition, % at 5.7 µM;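 active = inhibition above the hit cutoff computed for the primary STAT3 screen, cut at about 44% in these data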;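 note: 0% = IL-6 plus DMSO and 100% = IL-6 plus nifuroxazide control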
NFkB inh STAT3ct: NF-kB reporter inhibitors in human cells, confirmation, counter-screen for STAT3 inhibitor project, cell-based, HEK293T, luciferase, TNF-alpha stimulus; shares compounds with STAT3 inh-1; TNF-alpha induced; inhibition, % at 5.7 µM; 1,200 compounds, 36% hits;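 active = inhibition above the mean of solvent-only control wells plus 3 SD, cutoff set per campaign, cut at about 13% in these data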;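 note: 0% = TNF-alpha with DMSO and 100% = TNF-alpha with MG high control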
STAT1 inh STAT3c: STAT1 reporter inhibitors, IFN-gamma induced, confirmation, counter-screen for STAT3 inhibitor project, cell-based, NIH 3T3, luciferase luminescence. shares compounds with STAT3 inh-1. NIH 3T3 STAT1-luciferase reporter. inhibition, % at 5.7 µM. 1,200 compounds, 27% hits;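 active = inhibition above the mean plus 3 SD of solvent-only control wells, limit set per screening run, cut at about 16% in these data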;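 note: 0% = DMSO with IFN-gamma and 100% = nifuroxazide control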
STAT1 inh-2: STAT1 signaling inhibitors, confirmation, cell-based, HTS, luciferase reporter; NIH 3T3 STAT1-luciferase reporter, IFN-gamma, luminescence; 200 compounds, 55% hits; shares compounds with STAT1 inh-1; inhibition, % at 5.5 µM;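 active = triplicate mean inhibition exceeding the hit cutoff computed for the primary STAT1 screen, cut at about 35% in these data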;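 note: 0% = DMSO with IFN-gamma and 100% = 300 µM nifuroxazide with IFN-gamma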
NFkB inh: NF-kB reporter inhibitors, TNF-alpha stimulated, counter-screen for STAT1 inhibitor project, cell-based, HEK293T, luciferase luminescence; TNF-alpha induced; shares compounds with STAT1 inh-1; AID 1303, 2008; inhibition, % at 5.7 µM; 200 compounds, 30% hits;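 active = inhibition above the mean of solvent-only control wells plus 3 SD of those wells, cut at about 15% in these data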;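 note: 0% = DMSO with TNF-alpha and 100% = MG-132 control with TNF-alpha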
STAT3 inh 2: STAT3 reporter inhibition by STAT1 hits, counter-screen for STAT1 inhibitor project, U3A cells, luciferase, luminescence, triplicate; shares compounds with STAT1 inh-1; IL-6 STAT3 luciferase reporter; cells lacking STAT1; inhibition, % at 5.7 µM; 200 compounds, 20% hits;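 active = inhibition above the mean of solvent-only control wells plus 3 SD, set per campaign, cut at about 25% in these data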;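 note: 0% = IL-6 plus DMSO and 100% = IL-6 plus nifuroxazide control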
PPC1 cytotox: cytotoxicity in PPC-1 cells, confirmation, cytotoxicity control for TRAIL apoptosis potentiator project, cell-based, ATP content luminescence. shares compounds with PPC-1+TRAIL kill. PPC-1 viability, ATPlite luminescence, overnight. cytotoxicity, % at 5 µM. 1,200 compounds, 50% hits. AID 1447, 2008;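 active = reconfirmed compounds whose average cytotoxicity reaches 50% or more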;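 note: 0% = DMSO-treated cells and 100% = wells holding medium but no cells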
HSP90 inh confirm: HSP90 inhibitors, confirmation, cell lysate, luminescence; rabbit reticulocyte lysate, luciferase refolding luminescence, 3 h; inhibition, % at 5.9 µM; shares compounds with HSP90 refold inh; 2,300 compounds, 64% hits; in the data active = inhibition above about 18%;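 note: 0% = vehicle wells and 100% = reference inhibitor wells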
luciferase ctr: firefly luciferase inhibitors, HSP90 counter-screen, confirmation, artefact control for HSP90 inhibitor project, biochemical, luminescence, triplicate | shares compounds with HSP90 refold inh | purified native firefly luciferase | inhibition, % at 5.9 µM | 2,300 compounds, 48% hits | AID 1847, 2009;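 active = inhibition above the mean inhibition of all tested sample wells plus 3 SD, cut at about 10% in these data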;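 note: 0% = DMSO with luciferase and 100% = wells lacking luciferase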
Target sequence (P08659 whole entry, looked up): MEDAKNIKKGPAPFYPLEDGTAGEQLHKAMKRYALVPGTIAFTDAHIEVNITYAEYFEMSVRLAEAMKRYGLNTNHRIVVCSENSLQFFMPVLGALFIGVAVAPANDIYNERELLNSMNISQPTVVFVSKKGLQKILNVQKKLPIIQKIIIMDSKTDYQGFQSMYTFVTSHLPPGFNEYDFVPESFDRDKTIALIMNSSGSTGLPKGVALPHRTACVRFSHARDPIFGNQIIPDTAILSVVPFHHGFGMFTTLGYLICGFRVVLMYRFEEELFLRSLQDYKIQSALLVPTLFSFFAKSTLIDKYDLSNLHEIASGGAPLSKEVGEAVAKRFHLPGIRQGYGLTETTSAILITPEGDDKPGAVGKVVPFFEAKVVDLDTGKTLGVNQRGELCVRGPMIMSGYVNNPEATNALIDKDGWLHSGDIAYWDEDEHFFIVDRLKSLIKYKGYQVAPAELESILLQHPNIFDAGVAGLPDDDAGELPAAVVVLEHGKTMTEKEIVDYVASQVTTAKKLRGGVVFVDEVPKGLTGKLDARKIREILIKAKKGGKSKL
The depositor's hits bear a star; nt = no result shown. Sampled rows, rich in hits. Any-hit rate of the full collection: about 2.4%.

SMILES	HSF1 inhib	STAT3 inh-1	STAT1 inh-1	TRAIL sens C8	PPC-1+TRAIL kill	HSP90 refold inh	STAT3 inh-2	NFkB inh STAT3ct	STAT1 inh STAT3c	others
O=c1[nH]c(O)c(C=Nc2ccccc2Oc2ccccc2)c(=O)[nH]1	-1	nt	nt	-13	15	2	nt	nt	nt
CNC(=O)Oc1ccc(-c2cn3cc(Cl)ccc3n2)cc1	8	84*	11	84*	55*	11	68*	21*	1
CC1CN1P(=S)(c1ccccc1)N1CC1C (stereo not drawn)	nt	nt	nt	3	nt	nt	nt	nt	nt
CC(C)(C)n1cc(C(=O)c2ccc3ccccc3c2O)cn1	-72*	65*	30	50*	42	49*	13	-32	-133	HSP90 inh confirm=60*;luciferase ctr=58*
Cc1cccc(C)c1-n1nnnc1C(c1ccccc1OC(F)(F)F)N1CCC(n2c(=O)[nH]c3ccccc32)CC1 (stereo not drawn)	nt	nt	nt	26	nt	nt	nt	nt	nt
C[C@H]1C[C@@H](C)C(=O)[C@@H]([C@H](O)CC2CC(=O)NC(=O)C2)C1	-69*	nt	84*	27	33	3	nt	nt	nt	STAT1 inh-2=41*;NFkB inh=76*;STAT3 inh 2=91*;PPC1 cytotox=42
CN(C)C(=O)Oc1ccc(OCc2nc3ccccc3[nH]2)cc1	-4	58*	-4	68*	46	27*	29	5	-3	HSP90 inh confirm=52*;luciferase ctr=31*
CCC(C)N1C(=O)/C(=C/c2ccc3c(c2)CCN3CCCCl)C(=O)NC1=S (stereo not drawn)	1	-6	5	0	3	3	nt	nt	nt
O=C1NC(=O)C(C2CCCCCC2)C(=O)N1	nt	nt	nt	-12	nt	nt	nt	nt	nt
N[C@@H](Cc1ccc(N(CCCl)CCCl)cc1)C(=O)O	nt	nt	nt	5	nt	nt	nt	nt	nt
COc1ccccc1CN1CCN(C(=O)COc2ccc3ccccc3c2)CC1	-2	nt	nt	8	nt	-2	nt	nt	nt
C=CCn1c(O)c(C(C)=NCc2cccnc2)c(=O)[nH]c1=O	11	1	-3	-15	11	1	nt	nt	nt
O=C(CCc1ccccc1)N1Cc2cc(N3CCCCC3)ccc2-n2nncc2C1	nt	nt	nt	-6	nt	nt	nt	nt	nt
C[C@H]1O[C@@H](O[C@H]2[C@@H](O)C[C@H](O[C@H]3[C@@H](O)C[C@H](O[C@H]4CC[C@@]5(C)[C@H](CC[C@@H]6[C@@H]5CC[C@]5(C)[C@@H](C7=CC(=O)OC7)CC[C@]65O)C4)O[C@@H]3C)O[C@@H]2C)C[C@H](O)[C@@H]1O	nt	83*	-10	nt	74*	5	81*	-7	-2	PPC1 cytotox=73*
Nc1ccccc1C(=O)OCCOc1ccccc1	nt	58*	-10	-6	21	1	17	-22	-153
CN1C(C(=O)N2CCC3(CC2)OCCO3)=CC(c2ccc(F)cc2)=NS1(=O)=O	-6	nt	nt	-12	nt	-3	nt	nt	nt
C#C[C@]1(O)CCC2C3C(=O)C=C4C(Cl)=CCC[C@]4(C)C3CC[C@@]21C (stereo partly drawn)	nt	nt	nt	-6	nt	nt	nt	nt	nt
C[C@H]1O[C@@H](OC2CC[C@]3(C=O)[C@H]4CC[C@]5(C)[C@@H](C6=CC(=O)OC6)CC[C@]5(O)[C@@H]4CC[C@]3(O)C2)CC2OC(C)(C)OC21 (stereo partly drawn)	-12	nt	nt	48*	nt	1	nt	nt	nt
Cc1ccc(-c2cc(-c3ccc(C)cc3)[n+](-c3ccc(C(=O)[O-])cc3)c(-c3ccc(C)cc3)c2)cc1	-29	nt	nt	6	nt	nt	nt	nt	nt
CN[C@H]1C[C@H]2O[C@@](C)([C@H]1OC)n1c3ccccc3c3c4c(c5c6ccccc6n2c5c31)C(=O)NC4	-85*	104*	9	nt	66*	0	105*	96*	26*	PPC1 cytotox=70*
COc1ccc(CCNCc2ccc(Br)cc2)cc1OC	22	nt	nt	-8	nt	0	nt	nt	nt
Cn1nc(-c2ccc(OCC(=O)N3CCN(Cc4ccccc4)CC3)cc2)c2ccccc2c1=O	1	60*	19	17	15	-3	49*	20*	17*
COC(=O)C1=C(c2ccc(F)cc2OCc2ccccc2)C[C@@H]2CC[C@H]1N2C(=O)NCc1ccc2c(c1)OCO2	nt	nt	nt	5	nt	nt	nt	nt	nt
CN1C2CCC1/C(=C/c1ccccn1)C(=O)/C2=C\c1ccccn1	nt	53*	-118	86*	41	3	32	-71	-262
O=c1[nH]c(=O)n(CCC2=CCCCC2)c(O)c1C=NC1CCN(Cc2ccccc2)CC1	nt	62*	0	22	-2	2	69*	30*	8
O=C(c1ccc(Cl)cc1)C1CCCN(Cc2ccc3c(c2)OCCO3)C1 (stereo not drawn)	-60*	2	3	1	8	3	nt	nt	nt
C/C=C(\C)C(=O)OC1C(C)=C2C(C1OC(=O)CCCCC)C(C)(OC(C)=O)CC(OC(=O)CCC)C1(O)C2OC(=O)C1(C)O (stereo not drawn)	-38	nt	nt	nt	57*	nt	nt	nt	nt	PPC1 cytotox=54*
